# Laboratory results published in PubChem BioAssay (NCI).
# This is part of a sample that, as a whole, favours compounds with a hit. Of some 83,000 tested, about 20% had one in any assay.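 Single-concentration screen, 48 h exposure, 96-well plates. Endpoint: percent growth. Below 10 = active.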 A number with no mark means an inactive call. The source made the active and inactive calls.
# Experiments:
# Assay in all cases: NCI-60 one-dose screen, 48 h (100 = growth as untreated, 0 = no growth, -100 = all killed)
# Details in all cases: 10 µM unless noted
# [1] = tested on: HCT-15 colon
# [2] = tested on: HT29 colon
# [3] = tested on: SNB-75 CNS
# [4] = tested on: SNB-19 CNS
# [5] = tested on: U251 CNS
# [6] = tested on: PC-3 prostate
# [7] = tested on: SK-MEL-5 melanoma
# [8] = tested on: UACC-62 melanoma
# [9] = tested on: LOX IMVI melanoma
# [10] = tested on: SK-MEL-28 melanoma
# [11] = tested on: SN12C renal
# [12] = tested on: UO-31 renal
# [13] = tested on: TK-10 renal
# [14] = tested on: ACHN renal
# [15] = tested on: CAKI-1 renal
# [16] = tested on: A498 renal
# [17] = tested on: CCRF-CEM leukemia
# [18] = tested on: MOLT-4 leukemia
# [19] = tested on: SK-MEL-2 melanoma
# [20] = tested on: EKVX NSCLC
Compound,growth [1],growth [2],growth [3],growth [4],growth [5],growth [6],growth [7],growth [8],growth [9],growth [10],growth [11],growth [12],growth [13],growth [14],growth [15],growth [16],growth [17],growth [18],growth [19],growth [20] [%]
COc1ccc(/C=C2\C(=O)N(C(=O)c3csc(NC(C)=O)n3)N=C2C)cc1,103%,98.9%,86.5%,102%,101%,98.9%,107%,108%,96%,110%,106%,81.9%,102%,107%,99%,121%,99%,86.9%,–,–
COc1ccccc1CNCCCN1C(=O)c2ccc3c4c(ccc(c24)C1=O)C(=O)N(CCCNCCCCNCCCCN)C3=O,30.6%,1.62% (active),-37.8% (active),4.86% (active),0.458% (active),-12.5% (active),-85% (active),-75% (active),-3.52% (active),-13.9% (active),6.05% (active),–,–,17.2%,64%,9.03% (active),13.8%,11.3%,-55.8% (active),–
CC[C@]1(O)C[C@@H]2CN(Cc3c([nH]c4ccccc34)[C@@](C(=O)OC)(c3cc4c(cc3OC)N(C)[C@H]3[C@@](O)(C(=O)OC)[C@H](OC(C)=O)[C@]5(CC)[C@@H]6C[C@@H]6CN6CC[C@]43[C@@H]65)C2)C1,60.7%,-2.26% (active),10.1%,51.7%,6.95% (active),14%,2.99% (active),34%,19.1%,64.4%,34.1%,–,55.7%,47.8%,50.6%,-8.06% (active),1.15% (active),1.8% (active),9.71% (active),–
COC1=CC(c2ccc[nH]2)=N/C1=C\c1[nH]c(C)c(C(=O)CCCCC(=O)Nc2ccccc2)c1C,-3.38% (active),-54.4% (active),46.8%,64.2%,1.79% (active),-40.5% (active),84.7%,101%,-71.8% (active),63.9%,73.5%,49.9%,-11.9% (active),95.8%,3.42% (active),116%,58.9%,76.6%,–,–
CN(C)c1ccc(-c2ccc(-c3ccc(C(=N)N)cn3)o2)cc1,-46.6% (active),-61.5% (active),-85.6% (active),12.7%,-91.1% (active),7.95% (active),-95.8% (active),-97.9% (active),-94.8% (active),-79.6% (active),-85.2% (active),–,-64.7% (active),-83.5% (active),–,-9.83% (active),-2.2% (active),-52.1% (active),-85.4% (active),–
CCC1=C[C@@H]2CN(C1)Cc1c([nH]c3ccccc13)[C@@](C(=O)OC)(c1cc3c(cc1OC)N(C=O)[C@H]1[C@@](O)(C(=O)OC)[C@H](OC(C)=O)[C@]4(CC)[C@@H]5C[C@@H]5CN5CC[C@]31[C@@H]54)C2,10.3%,-5.12% (active),8.7% (active),28.3%,11.8%,7.43% (active),-26.9% (active),18.5%,7.6% (active),60.9%,21.9%,28.7%,49.2%,35.6%,8.29% (active),-8.16% (active),8.71% (active),13.4%,–,–
Cc1cc(Nc2nc(C(=O)Nc3ccccc3)nc3ccccc23)n[nH]1,29.5%,84.7%,-0.848% (active),97.3%,72.5%,51.2%,59.2%,59.9%,54%,69.5%,63%,37.3%,58.8%,39.9%,24%,-1.3% (active),38.1%,55.4%,–,–
O=C(CN1CCN(c2cc3c(cc2F)c(=O)c(C(=O)O)cn3C2CC2)CC1)Nc1ccc(C(=O)/C=C/c2ccccc2)cc1,56.8%,11.4%,61.8%,40.3%,14.9%,55.2%,13.6%,35.5%,5.67% (active),85.7%,11.3%,45%,39.9%,40.1%,73.1%,57.7%,15.2%,19%,–,–
COc1cc(NCCCN=C(N)NC(N)=NC(C)C)c2ncccc2c1,89.8%,58.9%,75.3%,77.7%,70.8%,45%,27%,–,80.8%,84.4%,38.1%,69.1%,107%,94%,94.7%,120%,–,57.7%,–,–
COc1cc(-c2nc(-c3nc4ccccc4[nH]3)cc3c2[nH]c2ccccc23)cc(OC)c1OC,42.3%,49.7%,79.3%,66.9%,48%,14.1%,29%,28.5%,38.7%,44.2%,40.4%,24.3%,–,–,20%,44.8%,16.8%,44.3%,–,–
O=C(O)c1cn(C2CC2)c2cc(N3CCN(S(=O)(=O)c4ccc(Cl)c(Cl)c4)CC3)c(F)cc2c1=O,6.24% (active),0.259% (active),13.2%,24.7%,12.4%,16.2%,2.06% (active),–,1.21% (active),48.5%,10.4%,10%,33.2%,4.95% (active),3.06% (active),13.8%,16.9%,3.44% (active),–,–
Nc1c(C(=O)Nc2cccc(C(F)(F)F)c2)sc2nc3c(cc12)CCCCCC3,19.3%,0.128% (active),-34% (active),25.9%,-18.4% (active),52.4%,25.8%,–,21.5%,10.4%,5.73% (active),-2.04% (active),5% (active),-35.6% (active),20.8%,-28.3% (active),51%,45.6%,51.4%,–
COc1ccc(-c2nc(-c3nc4ccc(F)cc4[nH]3)cc3c2[nH]c2ccccc23)cc1,36.1%,32.8%,60.8%,62.3%,29.4%,27.6%,51.1%,41.4%,29.5%,57.4%,23.1%,7.03% (active),–,32.1%,15.2%,26.4%,17.6%,22.5%,–,–
COc1ccc(-c2nc3sccn3c2-c2ccnc(NCCCNS(=O)(=O)c3ccc(F)cc3)n2)cc1,2.92% (active),20%,40.4%,42.6%,26.1%,21.1%,-59.6% (active),–,6.15% (active),11.5%,14.3%,4.56% (active),52.9%,2.12% (active),21.8%,–,9.5% (active),6.65% (active),-0.52% (active),–
O=c1oc2cc(OS(=O)(=O)c3ccccc3)c(Cl)cc2c2c1CCCCCC2,84.6%,67.7%,83.1%,93.3%,87.5%,73.9%,77.9%,–,90.1%,91.2%,87.2%,71.5%,111%,88.2%,–,86.1%,81%,77.4%,106%,–
Cc1cc2c(C(C)C)c(O)c(O)c(C=NCCCCC(=O)O)c2c(O)c1-c1c(C)cc2c(C(C)C)c(O)c(O)c(C=NCCCCC(=O)O)c2c1O,34.7%,46.6%,62.1%,30.9%,24%,29.2%,49.4%,–,43.4%,64.2%,49.2%,74.2%,49%,62%,73.1%,56.3%,29.8%,34.9%,43.6%,38.4
COc1ccc(C(=O)c2cc(OC)c(OC)c(OC)c2)cc1/C=C/C(=O)c1ccc2c(c1)OCO2,-22.6% (active),-27.2% (active),28.2%,11.8%,-19.1% (active),24%,8.97% (active),–,-36.5% (active),-57% (active),23.8%,-9.84% (active),44.6%,-76.4% (active),–,71.9%,-9.53% (active),2.27% (active),22.2%,–
